The test system of assay [1] is Nanoluciferase (engineered Oplophorus gracilirostris luciferase). The assay is described as follows: Primary Nanoluciferase (NLuc) qHTS assay for identification of artifact compounds. (AID 1845222).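 Note: NLuc secreted into diluted conditioned medium of S16 cells; series mostly up to about 54 µM.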 In short, it runs like this:
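S16 cell supernatant NLuc, 1:55; cpds qHTS; 15 min RT dark; Nano-Glo substrate 1:100, 5 min; luminescence; Hill fit of % inhibition.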

Assay [2] is described as follows: Primary redox qHTS assay for identification of artifact compounds. (AID 1845223). In short, it runs like this:
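Amplex Red (25 uM) and HRP (250 mU/mL) in HBSS, with compounds for 15 min, then 250 uM DTT for 30 min, room temperature, dark. Fluorescence 525/598 nm read; normalized to DMSO and 10 uM DA3003; Hill fit.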

Results filed as inconclusive are left out. Entries that show only a call come without a potency. Activity calls are given as the source filed them. Calls come from the whole dose curve; as a rule, active = well fitted curve in the direction sought with a large enough effect; inconclusive = small, poorly fitted or top-dose-only effect, or another doubt; inactive = no such curve, though single readings can be large; an effect the other way counts as inactive or inconclusive.

Drawing on PubChem BioAssay (NCATS), this text covers Potency for 28 compounds.

`COc1cc(CC2COC(c3ccc(OC4OC(CO)C(O)C(O)C4O)c(OC)c3)C2CO)ccc1O` (stereo unspecified): the Potency entry in assay [1] and in assay [2] was “inactive” each time.
Consider `C=C1C[C@]23C[C@H]1CC[C@H]2[C@]1(C)CC[C@H](O)[C@@](C)(C(=O)O)[C@H]1[C@@H]3C(=O)O`, for which the Potency entry in assay [1] and in assay [2] was “inactive” throughout.
`Cc1oc(S(=O)(=O)N2CCCCC2)cc1NC(=O)Nc1ccccc1`: the Potency result in assay [1] and in assay [2] was “inactive” throughout.
For the compound `Cc1c(C)c(NCC(=O)N(C)C2CCN(Cc3ccc(C(N)=O)cc3)CC2)c(C)c(C)c1N`, the Potency entry in assay [1] and in assay [2] was “inactive” in each case.
For `O=C(O)CCc1c(C(=O)O)[nH]c2cc(Cl)cc(Cl)c12`, the Potency entry in assay [1] and in assay [2] was “inactive” throughout.
For the compound `Cn1cc(-c2c[nH]c3ncnc(N4CCOCC4)c23)cn1`, the Potency result in assay [1] and in assay [2] was “inactive” throughout.
`CC1(C)CCCC2(C)c3c4c(c(=O)oc(=O)c3=CCC12)=CCC1C(C)(C)CCCC41C` (stereo unspecified): the Potency result in assay [1] and in assay [2] was “inactive” throughout.
Consider `C/C=C1/[C@H](O[C@@H]2O[C@H](CO)[C@@H](O)[C@H](O)[C@H]2O)OC=C(C(=O)OC)[C@H]1CC(=O)OCCc1ccc(O)c(O)c1`, for which the Potency result in assay [1] and in assay [2] was “inactive” in each case.
As for `C=C1CC2C3(C)C=CC(=O)OC(C)(C)C3CC(OC(C)=O)C2(C)C2C(=O)OC(C)C(=O)C12C` (stereo unspecified), the Potency entry in assay [1] and in assay [2] was “inactive” each time.
As to `CC(=O)c1ccc(O[C@@H]2O[C@H](CO[C@@H]3OC[C@@H](O)[C@H](O)[C@H]3O)[C@@H](O)[C@H](O)[C@H]2O)cc1`, the Potency entry in assay [1] and in assay [2] was “inactive” in each case.
On to `O=C(O)/C=C/c1ccc2occc2c1O[C@@H]1O[C@H](CO)[C@@H](O)[C@H](O)[C@H]1O`, for which the Potency entry in assay [1] and in assay [2] was “inactive” in each case.
Turning to `C=C1C2CCC3C(CCC4[C@@]3(C)CCC[C@@]4(C)C(=O)O)(C2)[C@@H]1OC(=O)/C(C)=C\C` (stereo partly specified), the Potency result in assay [1] and in assay [2] was “inactive” throughout.
Turning to `COc1cc(CO)cc(OC)c1O[C@@H]1O[C@H](CO)[C@@H](O)[C@H](O)[C@H]1O`, the Potency entry in assay [1] and in assay [2] was “inactive” in each case.
Take `CCC(C)/C=C(C)/C=C/C1=CC2=C(Cl)C(=O)C(C)(O)C(=O)C2(O)C(OC)O1` (stereo unspecified): the Potency entry in assay [1] and in assay [2] was “inactive” each time.
Consider `CCC1=C(C)C(=O)C(C)CC12C(=O)CCC2C(=O)O` (stereo unspecified), for which the Potency result in assay [1] and in assay [2] was “inactive” throughout.
For `C=C(CCO)C(=O)OCC1OCC(OC(=O)C(=C)CCO[C@@H]2O[C@H](CO)[C@@H](O)[C@H](O)[C@H]2O)C(O)C1O` (stereo partly specified), the Potency result in assay [1] and in assay [2] was “inactive” each time.
For the compound `CC(C)(O)[C@@H]1CC[C@]2(CO)[C@@H](O)CC[C@](C)(O)[C@H]2[C@@H]1O[C@@H]1O[C@H](CO)[C@@H](O)[C@H](O)[C@H]1O`, the Potency entry in assay [1] and in assay [2] was “inactive” in each case.
Regarding `C=C1C2(C)CC3C4(C)OC(C5OC56C4=CC(=O)OC6(C)C)C3(C)C13C(=O)OC(C)C3(O)C2=O` (stereo unspecified), the Potency result in assay [1] and in assay [2] was “inactive” throughout.
On to `COc1cc(Nc2nc3ccccc3nc2NS(=O)(=O)c2cccc(NC(=O)c3ccc(C)c(OC)c3)c2)cc(OC)c1`, for which the Potency entry in assay [1] and in assay [2] was “inactive” each time.
Take `COC(=O)C1=COC(O[C@@H]2O[C@H](CO)[C@@H](O)[C@H](O)[C@H]2O)/C(=C\COC(=O)/C=C/c2ccccc2)C1CC(=O)OCCc1ccc(O)cc1` (stereo partly specified): the Potency entry in assay [1] and in assay [2] was “inactive” each time.
Consider `COC(=O)C1=CO[C@@H](O[C@@H]2O[C@H](CO)[C@@H](O)[C@H](O)[C@H]2O)[C@H]2[C@@H]1C=C[C@]21C=C([C@H](C)OC(=O)/C=C/c2ccc(O[C@@H]3O[C@H](CO)[C@@H](O)[C@H](O)[C@H]3O)cc2)C(=O)O1`, for which the Potency result in assay [1] and in assay [2] was “inactive” in each case.
For `C[C@]12CC/C(=N\OCC(=O)O)C=C1CC[C@@H]1[C@@H]2[C@@H](O)C[C@@]2(C)[C@H]1CC[C@]2(O)C(=O)CO`, the Potency result in assay [1] and in assay [2] was “inactive” in each case.
Take `C[C@@H]1C[C@@H](O)[C@@]23CO[C@]2(CO)CCC[C@@H]3[C@@]12C[C@@H](c1ccoc1)OC2=O`: the Potency entry in assay [1] and in assay [2] was “inactive” in each case.
Consider `CC(C)=CCC[C@@](C)(O)[C@H]1CC[C@]2(C)[C@@H]1[C@H](O)CC1[C@@]3(C)CC[C@H](O[C@@H]4O[C@H](CO)[C@@H](O)[C@H](O)[C@H]4O[C@@H]4O[C@H](CO)[C@@H](O)[C@H](O)[C@H]4O)C(C)(C)[C@@H]3CC[C@]12C` (stereo partly specified), for which the Potency result in assay [1] and in assay [2] was “inactive” each time.
As for `COc1cc(O)c2c(c1)C1(OC2=O)C(C)=CC(=O)C1O` (stereo unspecified), the Potency result in assay [1] and in assay [2] was “inactive” each time.
As to `C/C=C(\C)C(=O)OC1C(C)C2(O)C3C=C(C)C(=O)C3CC(CO)=CC2C2C(C)(C)C12OC(C)=O` (stereo unspecified), the Potency entry in assay [1] and in assay [2] was “inactive” each time.
For the compound `COc1ccc(N2CCN(CCCNC(=O)Cn3c(=O)c4cccn4c4c(C)ccnc43)CC2)cc1`, the Potency result in assay [1] and in assay [2] was “inactive” in each case.
`COc1cc(C2Oc3c(OC)cc(/C=C/C(=O)OC4CC(O)(C(=O)O)CC(O)C4O)cc3C2CO)ccc1O` (stereo unspecified): the Potency result in assay [1] and in assay [2] was “inactive” each time.
